Only some compounds are listed: those with a hit (about 1.3% of all), similar ones and a draw of the others.
MEX-5 binding: C. elegans MEX-5 TCR-2 RNA binding activity. MEX-5/FITC-TCR2 RNA binding, fluorescence polarization; hits give low values. activity score (negative = inhibition of binding), % at 10 µM. 0.38% of 300,000 active. AID 1832;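 active = inhibition past about -25% in most replicates, and total fluorescence under double the plate's negative control median, limit read from the data; inconclusive = replicates evenly split on the limit, or fluorescence at least double controls; inactive = too little inhibition in most replicates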
GLD-1 RNA inh: GLD-1-TGE RNA interaction inhibition (C. elegans); inhibition, % at 5.96 µM; purified GLD-1 + fluorescein TGE RNA, fluorescence polarization; 0.44% of 320,000 active;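 active = percent inhibition above a per-plate cutoff, the plate mean of test compounds plus 3 SD, cut at about 30% in these data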
Target sequence (Q17339 whole entry, looked up): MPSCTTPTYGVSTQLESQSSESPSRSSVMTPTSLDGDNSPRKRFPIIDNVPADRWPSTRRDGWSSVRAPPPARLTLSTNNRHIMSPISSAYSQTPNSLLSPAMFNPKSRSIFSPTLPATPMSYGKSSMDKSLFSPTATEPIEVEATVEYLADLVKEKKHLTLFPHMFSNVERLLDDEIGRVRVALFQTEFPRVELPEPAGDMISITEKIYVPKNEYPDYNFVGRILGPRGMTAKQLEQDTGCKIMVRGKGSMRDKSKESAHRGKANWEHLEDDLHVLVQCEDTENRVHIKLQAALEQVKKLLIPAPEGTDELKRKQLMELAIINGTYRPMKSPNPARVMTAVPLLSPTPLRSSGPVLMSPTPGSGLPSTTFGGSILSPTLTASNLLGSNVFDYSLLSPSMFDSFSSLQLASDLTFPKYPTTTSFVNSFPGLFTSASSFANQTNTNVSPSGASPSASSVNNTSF
EBV gp42 inh: inhibitors of Epstein-Barr virus glycoprotein 42; 0.42% of 220,000 active; AID 1085; Q1HVG2; Fluorescence polarization binding assay, mP read-out; inhibition, % (tested at 21.74 µM); in the data active = inhibition above about 50%
Target sequence (Q1HVG2 whole entry, looked up): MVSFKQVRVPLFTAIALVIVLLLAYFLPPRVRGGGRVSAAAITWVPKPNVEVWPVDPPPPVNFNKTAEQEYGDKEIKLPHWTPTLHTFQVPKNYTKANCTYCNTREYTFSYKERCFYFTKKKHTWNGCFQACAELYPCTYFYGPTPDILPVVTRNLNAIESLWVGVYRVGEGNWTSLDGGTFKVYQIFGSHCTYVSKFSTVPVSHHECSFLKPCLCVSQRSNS
BCLXL inh: inhibitors of human Bcl-xL. inhibition, % at 10.9 µM. AID 2129. GST-Bcl-xL / FITC-Bim BH3 peptide fluorescence polarization. 0.7% of 320,000 active. Q07817;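 active = inhibition above the mean of all tested compounds plus 3 SD, cutoff set per campaign, cut at about 30% in these data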;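 also: inhibitors lower millipolarization by displacing the labeled peptide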
MCL1-BIM inh: inhibitors of human MCL1 binding to BIM-BH3 peptide; Q07820; GST-MCL1 / FITC-Bim-BH3 fluorescence polarization; inhibition, % at 10.9 µM; 0.68% of 320,000 active;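 active = inhibition above the mean inhibition of all tested compounds plus 3 SD, set per campaign, cut at about 40% in these data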;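 also: higher means more loss of mP so more displacement of Bim peptide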
Of the large screens only hits and unclear results are named; the others gave an inactive call.

COc1cccc(CNC(=O)Cn2ccc3cc(S(=O)(=O)N4CCCCCC4)ccc32)c1OC	none (no result: EBV gp42 inh)
Cc1ccc(C(=O)c2coc3cc([N+](=O)[O-])c(O)c([N+](=O)[O-])c23)cc1	none
CCn1c(=O)c(=O)[nH]c2c(=O)oc3ccc(S(=O)(=O)Nc4ccccc4)cc3c21	none (no result: EBV gp42 inh)
Oc1ccc(/C=N/Nc2ncnc3nc[nH]c23)cc1	MEX-5 binding -29
NC(=O)[C@@H]1[C@@H]2C(=O)N(c3ccc(F)cc3)C(=O)[C@@H]2[C@H]2C=Cc3ccccc3N21	BCLXL inh 34.4
CCN1/C(=C/c2ccc3cccc(C)c3[n+]2CC)Sc2ccccc21	MEX-5 binding inconclusive, GLD-1 RNA inh 47
Fc1ccccc1N1CCN(c2nc3ccccc3n3nnnc23)CC1	BCLXL inh 36.0, MCL1-BIM inh 52.4
CCCN1C(=O)/C(=C/c2ccc(C)o2)SC1=Nc1ccc(OCC)cc1	none
CCOC(=O)N1CCC(Nc2nc3ccccc3nc2NS(=O)(=O)c2ccc(Cl)cc2)CC1	EBV gp42 inh 54
CCN(CC)c1ccc(NC(=O)CSc2nc3nc(C)cc(C)c3c(=O)[nH]2)cc1	none (no result: EBV gp42 inh)
Cc1cc(C(=O)OCC(=O)Nc2c(Cl)cccc2C(F)(F)F)c(C)o1	BCLXL inh 46 (no result: EBV gp42 inh)
COc1ccc(-c2oc3cc(O)c(OC)c(O)c3c(=O)c2OC)cc1	none
O=C(CCCCCNC(=O)N1CCn2c1nc1ccccc12)N[C@@H](Cc1ccccc1)C(=O)O	none (no result: EBV gp42 inh)
CC(=O)c1c(O)cc(O)cc1CC(=O)O	MEX-5 binding -28.8
CN=C1S/C(=C\c2cn(CC(=O)OC)c3ccccc23)C(=O)N1C	MEX-5 binding -28.2
Cc1[nH][nH]c(=O)c1C(c1cc([N+](=O)[O-])ccc1O)c1c(C)[nH][nH]c1=O	MEX-5 binding -27
O=C(NNC(=O)c1ccccc1[N+](=O)[O-])c1cnccn1	MEX-5 binding -64.8
COc1nccnc1NS(=O)(=O)c1ccc(N)cc1	none (no result: GLD-1 RNA inh, EBV gp42 inh, BCLXL inh, MCL1-BIM inh)
Cc1ccc(C(C)(C)C)cc1S(=O)(=O)N1CC(=O)Nc2ccccc21	none (no result: EBV gp42 inh)
O=C(O)c1cc(O)c2c(c1)[C@H]([C@H]1c3cc(C(=O)O)cc(O)c3C(=O)c3c(O[C@@H]4O[C@H](CO)[C@@H](O)[C@H](O)[C@H]4O)cccc31)c1cccc(OC3O[C@H](CO)[C@@H](O)[C@H](O)[C@H]3O)c1C2=O (stereo partly specified)	MEX-5 binding -98, BCLXL inh 94, MCL1-BIM inh 110 (no result: EBV gp42 inh)
CC1CCCCC1NC(=O)c1cc(S(=O)(=O)N2CCOCC2)ccc1Cl (stereo unspecified)	none (no result: MEX-5 binding, EBV gp42 inh, BCLXL inh, MCL1-BIM inh)
Cc1ccccc1CS(=O)(=O)Cc1ccc(C(=O)NCc2ccccn2)o1	BCLXL inh 31.0
Cc1ccc(-n2cnnn2)c2cccnc12	none
O=C(NCc1ccccc1Br)c1ccc2c(c1)OCCO2	none (no result: EBV gp42 inh)
C=CCNC(=O)/C(C#N)=C/c1c(N2CCN(c3ccccc3)CC2)nc2c(C)cccn2c1=O	none (no result: EBV gp42 inh)
COc1cc(C(=O)NCC(c2ccccc2)N(C)C)ccc1OCc1c(C)noc1C (stereo unspecified)	none (no result: MEX-5 binding, EBV gp42 inh)
O=C(CCSc1nc2ccccc2s1)N/N=C/c1c(O)ccc2ccccc12	MEX-5 binding -46
CC1CCCN(C(=O)C2CC(=O)N(c3ccc(Cl)cc3)C2)C1 (stereo unspecified)	none (no result: EBV gp42 inh)
Nc1nc(-c2ccccc2)c(N=Nc2cccc3ccccc23)s1	none
COC(=O)c1ccccc1NC(=O)Nc1ncccc1C	EBV gp42 inh 64
COc1cc(C)ccc1OCc1cc(C(=O)N2CCCCCC2)no1	none (no result: GLD-1 RNA inh, EBV gp42 inh, BCLXL inh, MCL1-BIM inh)
CC1(C)OC2CC3C4CC(F)C5=CC(=O)C=CC5(C)C4(F)C(O)CC3(C)C2(C(=O)CO)O1 (stereo unspecified)	BCLXL inh 57, MCL1-BIM inh 53 (no result: EBV gp42 inh)
CC(=O)N1c2ccc3ccccc3c2C2C=CCC2C1c1ccc(Br)cc1 (stereo unspecified)	GLD-1 RNA inh 41, BCLXL inh 37 (no result: MEX-5 binding)
CCOc1cccc(-c2c(C(=O)N/N=C/c3ccc(Br)cc3)nnn2-c2nonc2N)c1	none (no result: EBV gp42 inh)
CC1CCCN(c2nc3ccccc3nc2C(C#N)S(=O)(=O)c2cccs2)C1 (stereo unspecified)	MEX-5 binding -50
COc1ccc(/C=C/c2cccc[n+]2C)c(O)c1	none (no result: EBV gp42 inh)
COc1ccc(-c2cc3c(=O)n(CC(=O)Nc4ccc(C(C)=O)cc4)ncn3n2)cc1	BCLXL inh 73 (no result: EBV gp42 inh)
COc1ccc(/C(O)=C/c2nc3ccccc3n(-c3ccccc3)c2=O)cc1	MEX-5 binding inconclusive, EBV gp42 inh 59
Cc1cc(C)c(S(=O)(=O)c2ccccc2)c(N2CCOCC2)n1	none
CC(C)(O)C(=O)NNC(=S)NCc1ccco1	MEX-5 binding -32
COc1ccccc1C(=O)Nc1nnc(-c2ccccc2)s1	BCLXL inh 47 (no result: EBV gp42 inh)
Cc1ccc(S(=O)(=O)C(C#N)c2nc3ccccc3nc2N2CC(C)OC(C)C2)cc1C (stereo unspecified)	MEX-5 binding -59
COC(=O)c1ccccc1Oc1ccc(NC(=O)C(C)(C)CCl)cc1	none
O=C1C2C3C=CC(C3)C2C(=O)N1c1ccccc1 (stereo unspecified)	none
O=C(COC(=O)c1ccc(NS(=O)(=O)c2cccs2)cc1)NCc1ccco1	EBV gp42 inh 67
CC(C(=O)N(C)C1CCS(=O)(=O)C1)N1C(=O)/C(=C/c2ccc(F)cc2)SC1=S (stereo unspecified)	none (no result: EBV gp42 inh)
CCN1CCN(CC(=O)N2N=C(c3cccs3)CC2c2ccc(OC)c(OC)c2)C(=O)C1=O (stereo unspecified)	EBV gp42 inh 64
CCN(CC)C(=O)CN1CCC(n2c(C)nc3cc(C(F)(F)F)ccc32)CC1	BCLXL inh 31
Cc1ccc(S(=O)(=O)/N=C(/c2ccc(F)cc2)N(C)C)cc1	none (no result: EBV gp42 inh)
CCOC(=O)C1CCCN(c2nc3ccccc3nc2C(C#N)C(=O)NCc2ccccc2)C1 (stereo unspecified)	EBV gp42 inh 54
O=C(c1cccn2c(=O)c3cc4ccccc4cc3nc12)N1CCN(c2ccccc2)CC1	BCLXL inh 32.7
Oc1ccc2ccccc2c1/C=N/Nc1nnc(-c2ncc[nH]2)c2ccccc12	MEX-5 binding -34.8
COc1ccc(-n2c(O)c(/C=N/NS(=O)(=O)c3ccc(C)c([N+](=O)[O-])c3)c3ccccc3c2=O)cc1OC	BCLXL inh 41
O=C(COC(=O)c1cc(Br)ccc1O)Nc1cccnc1Cl	none (no result: EBV gp42 inh)
O=C(NNC(=O)c1ccccc1-n1cccc1)c1ccc(Cl)nc1	none (no result: MEX-5 binding, EBV gp42 inh)
O=C(O)CSc1cc(NS(=O)(=O)c2cccc([N+](=O)[O-])c2)c2ccccc2c1O	MEX-5 binding -66 (no result: GLD-1 RNA inh, BCLXL inh, MCL1-BIM inh)
O=C1/C(=C\c2ccco2)SC(=S)N1C1CCS(=O)(=O)C1 (stereo unspecified)	none
COc1ccc2nc(N3C(=O)C(O)=C(C(=O)c4ccco4)C3c3ccccc3OC)sc2c1 (stereo unspecified)	none (no result: EBV gp42 inh)
COc1ccc(/C=C2\C(=O)NC(=S)N2C(=O)c2ccc(C)cc2)cc1	MEX-5 binding -26
CCOc1ccc2[nH]c(=O)c(CN(CC3COCCO3)C(=O)C3CC3)cc2c1 (stereo unspecified)	EBV gp42 inh 51.1
O=S(=O)(Nc1ccc2c(c1)OCCO2)c1cccc2cccnc12	EBV gp42 inh 99
Clc1ccc(/C=N/NC(=Nc2ccccc2)c2ccccn2)c(Cl)c1	none
O=c1oc2ccc3ccccc3c2cc1-c1nc2ccccc2o1	MEX-5 binding -76 (no result: EBV gp42 inh)
Cc1ccc(C)c(N2CCN(C(=O)c3ccc(N4CCCC4=O)cc3)CC2)c1	BCLXL inh 130 (no result: EBV gp42 inh)
N#CC1(NC(=O)COC(=O)/C=C/c2ccc3ccccc3n2)CCCCC1	BCLXL inh 32.2 (no result: EBV gp42 inh)

Screening data from PubChem.
